Source: PubChem BioAssay (National Center for Advancing Translational Sciences (NCATS))
HCV inhibitor: blocks hepatitis C virus. Potency, µM (top dose mostly 41.8 µM), without a hit: top-dose activity change, negative = inhibition, usual class: inhibitors. 3.4% of 340,000 active. Huh7.5.1 HCVcc-Cre infection, luciferase reporter, 44 h. AID 651820; further: potency means the concentration at half of the fitted maximal effect
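1,000 cells/well; 4 h culture; + compound; + HCVcc-Cre (~0.5 moi); 44 h; luciferase substrate, RT 15 min; read 15 sec.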
FMDV antiviral: blocks foot and mouth disease virus; FMDV antiviral cell-based qHTS; 1.2% of 410,000 active; AID 1159524; Potency, µM (titrated, usually from 57.9 µM), without a hit: at the highest dose activity change, negative = inhibition, most hits filed as inhibitors; calls by dose curve; tested in HEK293T cells; further: read-out not given here; potency means the concentration at half of the fitted maximal effect; nearly all actives have a fitted effect of over 45% in size
VACV Venus inh: inhibitors of vaccinia virus (Venus reporter); Vaccinia virus Venus reporter expression, fluorescence; Potency, µM (doses to about 36.5 µM), without a hit: at the highest dose activity change, negative = inhibition, usual class: inhibitors; 0.46% of 330,000 active; calls by dose curve; tested in A549 cells; further: potency means the concentration at half of the fitted maximal effect; nearly all actives have a fitted effect of over 30% in size
HCMV inh: blocks human cytomegalovirus replication. HFF cells, HCMV-luciferase reporter, 72 h; hits give low values. 4.5% of 410,000 active. activity change, negative = inhibition, % at 57.5 µM. AID 1259415; in the data active means activity change below about -60%; inconclusive means no clear call, values can overlap the other calls; inactive means above about -39%
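Two-dose cell screen: HFF monolayers treated with compounds and infected with luciferase-expressing HCMV at 1 PFU/cell, 72 h at 37C, then lysed for luciferase measurement.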
Giardia FBPA inh: Giardia lamblia aldolase inhibition. Potency, µM (titrated, usually from 59.6 µM), for the others: at the highest dose activity, negative = inhibition, actives largely listed as inhibitors. 0.71% of 290,000 active. AID 2451. A8B2U2. purified Giardia FBPA; further: potency means the concentration at half of the fitted maximal effect; nearly all actives have a fitted effect of over 55% in size
Target sequence (A8B2U2 whole entry, looked up): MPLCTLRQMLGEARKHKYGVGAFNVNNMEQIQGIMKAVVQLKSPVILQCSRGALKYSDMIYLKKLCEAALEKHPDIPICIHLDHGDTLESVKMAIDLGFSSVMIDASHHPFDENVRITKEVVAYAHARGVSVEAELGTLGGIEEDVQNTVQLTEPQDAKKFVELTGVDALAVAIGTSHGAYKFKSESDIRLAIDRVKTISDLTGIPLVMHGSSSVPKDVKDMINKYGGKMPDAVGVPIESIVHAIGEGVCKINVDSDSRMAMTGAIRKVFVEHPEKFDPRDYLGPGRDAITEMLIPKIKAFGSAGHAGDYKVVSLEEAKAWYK
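Giardia FBPA (40 nM reagent) was preincubated 10 min at RT with compound (up to 57.5 uM final), then substrate plus GAPDH/TPI/NAD/arsenate coupling system with diaphorase/resazurin was added; resorufin fluorescence (525/598 nm) was read after 20 min.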
Vaccinia mCherry: vaccinia inhibition (mCherry reporter); AID 720579; Vaccinia virus mCherry reporter infection, fluorescence; 0.63% of 310,000 active; Potency, µM (series often up to 36.5 µM), for inactives: at the highest dose activity change, negative = inhibition, most hits filed as inhibitors; calls by dose curve; tested in A549 cells; further: potency means the concentration at half of the fitted maximal effect; nearly all actives have a fitted effect of over 35% in size
* hit, by the source's call; i = inactive; ? = inconclusive; · = no result given; [ ] = dose if it differs, or a comment. Most compounds without a hit are left out; they make up all but 7.5% or so of the library. Unless noted, the call rests on the fitted dose curve; in most records, active means well fitted curve in the direction sought with a large enough effect; inconclusive means small, poorly fitted or top-dose-only effect, or another doubt; inactive means no such curve, though single readings can be large; an effect the other way counts as inactive or inconclusive. On the % scale 0 is the no-effect control and ±100 the full control effect.

SMILES | HCV inhibitor | FMDV antiviral | VACV Venus inh | HCMV inh | Giardia FBPA inh | Vaccinia mCherry
COc1ccc(C)cc1NC(=O)c1sc2ncnc(N3CCN(c4ccccn4)CC3)c2c1C | 1.4µM* | -24% | -3% | -12 | 5% | 5%
CCc1nn(CC(=O)N2CCN(Cc3ccc4c(c3)OCO4)CC2)c(=O)c2cc3occc3n12 | ? | ? | -12% | -61* | 0% | i
Cc1cc(C)c2sc(N(CCCN(C)C)C(=O)c3ccc(Br)s3)nc2c1 | 13µM* | ? | · | -39 | -3% | ·
Clc1ccccc1OCCn1cnc2ccccc21 | · | 39% | -18% | -36 | -3% | -27%
FC(F)(F)c1cc(-c2cnc3ccc(NCc4ccco4)nn23)cc(C(F)(F)F)c1 | · | · | · | -10 | · | ·
COc1ccc(CCNC(=O)CCOc2ccc(C(C)(C)C)cc2)cc1OC | -21% | -18% | -17% | 33 | · | -7%
O=C(O)c1cc(NCc2cc(O)ccc2O)ccc1O | · | -6% | -1% | · | · | -15%
CCCCOc1ccc(/C=C/C(=O)OCC(=O)N2CC(=O)Nc3ccccc32)cc1OCC | 7.9µM* | 13µM* | ? | 1 | -5% | -21%
Cc1ccc(-n2c(C)nn(Cc3ccc([N+](=O)[O-])cc3)c2=O)cc1 | -12% | -13% | -22% | -82* | 0% | ?
NS(=O)(=O)c1ccc(N2CCN(CCOc3ccc(Cl)cc3)CC2)nc1 | ? | ? | -10% | -84* | 11% | ?
COc1cccc(C2CC3(CC(C)(C)NC(=S)N3)Oc3cc(O)ccc32)c1 (centres undefined) | ? | -26% | -5% | -37 | 16% | -6%
CCC(=O)N1CCc2cc(Br)cc(S(=O)(=O)N3CCCC(C(=O)NCc4ccccc4)C3)c21 (centres undefined) | · | 0% | -12% | -19 | · | -2%
Nc1cc2c(cc1[N+](=O)[O-])-c1ccccc1C2=NO | ? | 10% | -22% | -68* | · | ?
COc1ccc(NC(=O)COc2ccc(N(C)S(=O)(=O)c3ccc(Cl)cc3)cc2)cc1OC | 0.63µM* | 10µM* | -22% | -88* | · | ?
CCOc1ccc(OCC)c(NC(=O)CN2CCN(c3cccc(C)c3)C(C)C2)c1 (centres undefined) | 8.9µM* | ? | -16% | -7 | ? | -19%
CC(CN1CCN(C)CC1)OC(=O)c1ccc(F)cc1 (centres undefined) | 3% | 7% | 4% | -71* | 0% | i
CCN1CCN(Cc2ccc(NC(=O)c3cc(NC(=O)c4cncc(-c5ccc(C#N)cc5)c4)cc(OC)c3)cc2C(F)(F)F)CC1 | -13%[8.37 µM] | -22% | -22% | -99* | 9% | ?
COc1ccc(N2CCN(C(=O)CSc3nnnn3-c3ccc4c(c3)OCCO4)CC2)cc1 | 7.9µM* | · | -28% | ? | -2% | -30%
Cc1cc(C)cc(NC(=O)c2ccc(N3C(=O)C4CCCCC4C3=O)cc2)c1 (centres undefined) | ? | ? | -17% | -11 | 12% | i
Cc1cc(NC(=O)CSc2nc(-c3cccs3)cc(C(F)(F)F)n2)no1 | ? | · | -30% | ? | 5% | -14%
CCOc1ccccc1NC(=O)COc1cccc2c(=O)n(CCOC)ccc12 | · | ? | -22% | 0 | · | ?
CC(CCc1ccccc1)NCC#N (centres undefined) | 15% | -8% | -8% | -61* | -25% | -9%
C=CCN1C=C(C(=O)OCC)C(=O)CC1 | · | · | · | -4 | · | ·
NS(=O)(=O)c1cccc(NC(=O)c2ccc(NS(=O)(=O)c3cccc([N+](=O)[O-])c3)cc2)c1 | 1% | 10% | -24% | -75* | · | -11%
Cc1ccccc1-c1nc(S(=O)(=O)c2ccc(Br)cc2)c(NCc2cccnc2)o1 | 11µM* | 17% | · | 10 | -2% | ·
SMILES | HCV inhibitor | FMDV antiviral | VACV Venus inh | HCMV inh | Giardia FBPA inh | Vaccinia mCherry
O=C(CSc1nc2ccccc2s1)c1ccc(O)cc1O | -2% | 12% | · | 136 | -1% | ·
O=C(Nc1ccc(OC(F)F)c(Cl)c1)c1ccccn1 | -8% | 6% | · | 100 | -9% | ·
Cc1ccccc1NC(=O)c1nc(S(=O)(=O)Cc2ccccc2F)ncc1Cl | · | · | -21% | · | · | -18%
CCN1CCN(Cc2ccc(NC(=O)c3ccc(C)c(NC(=O)c4nccnc4N)c3)cc2C(F)(F)F)CC1 | 10µM* | -3% | ? | -73* | -7% | ?
Cc1cc(C(=O)COC(=O)c2ccco2)c(C)n1Cc1ccco1 | 8% | 8.9µM* | · | 3 | -15% | ·
COc1cc(/C=C/C(=O)c2ccc3c(c2)OCO3)cc(Cl)c1O | -19% | 30% | 320% | -62* | -8% | ?
COc1ccc(-c2nc3c(n2O)CCc2c-3no[n+]2[O-])cc1 | 11% | -3% | 1% | -68* | -12% | -10%
CCOc1cccc(/C=N/NC(=O)c2cc(-c3cccn3C)n[nH]2)c1O | 11µM* | 13% | ? | -38 | 11% | ?
Cc1cc(/C=C(/C#N)C(=O)O)c(C)n1CCC(C)C | 12% | 8% | -1% | -68* | 18% | -13%
C[C@H]1[C@@H](NS(=O)(=O)c2ccc(C#N)cc2)CC[C@@]23CCCN2C(=O)CCC[C@@H]13 | · | · | · | 6 | · | ·
CC(=O)c1cccc(NC(=O)Nc2ccc3c(c2)OCO3)c1 | -19% | 44% | -8% | -32 | · | -13%
O=C(Nc1ccc(Cl)c(Cl)c1)Nc1ccccc1C(=O)O | -9% | -70% | -1% | -79* | -8% | -18%
COc1ccc(Cl)cc1CC1(C)C(=O)Nc2ccc(S(=O)(=O)NC3CCCCC3)cc21 (centres undefined) | · | 34% | -6% | ? | · | -23%
COc1cc(/C=N/NC(=O)c2nc(-c3ccccc3)n(-c3ccccc3)n2)ccc1O | 2% | -17% | -7% | -34 | -10% | -1%
CN(Cc1ccc(Cl)s1)C(=O)CSc1nnc(C2CC2)n1C1CC1 | 20% | -15% | · | 0 | · | ·
CCc1nnc(SCC(=O)N(C)c2ccccc2)c2cc3sccc3n12 | · | ? | -13% | -67* | · | -17%
CN1c2ccccc2C(C)(C)C12C=Nc1c(ccc3ccccc13)O2 (centres undefined) | -21% | 3% | 2% | 26 | 11µM* | -17%
Nc1ncnc(N)c1N=Nc1ccccc1 | -28% | -22% | ? | -64* | -2% | ?
CCCCC(=O)NC(c1ccco1)c1c(O)ccc2ccccc12 (centres undefined) | -17% | -13% | -26% | 25 | -20% | -1%
CCCCOc1cccc(C(=O)N(Cc2cccs2)c2ccc(OC)cc2)c1 | · | -23% | -26% | -60* | · | -25%
O=C(CCS(=O)(=O)Cc1ccccc1)Nc1ncc([N+](=O)[O-])s1 | ? | 42% | ? | -96* | -2% | -23%
Cc1ccc(Cn2nc(C)c(C(=O)NCC(c3ccc(F)cc3)N3CCOCC3)c2Cl)cc1 (centres undefined) | ? | ? | · | 0 | · | ·
